Source: PubChem BioAssay (National Center for Advancing Translational Sciences (NCATS))
aSyn yeast inh = inhibitors of alpha-synuclein toxicity in yeast; Potency, µM (highest dose often 46.1 µM), for the others: at the highest dose growth rescue (activation), hits mostly activators; Yeast expressing alpha-synuclein, growth rescue, BacTiter-Glo, 24 h; hit rate 0.14% among 370,000; further: % of control where 0% means no effect; nearly all actives have a fitted effect of over 65% in size
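Galactose-induced alpha-syn yeast (OD600=0.02, raffinose-pregrown) + pinned cpd, 24 hr, 30 deg C; growth by BacTiter-Glo luminescence. Growth restoration scores as activation.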
PTAP TSG101 blk = blocks PTAP/TSG101 interaction to inhibit HIV-1 budding. Q99816. Fluorescence polarization, FITC-PTAP peptide / Tsg101 binding. Potency, µM (doses to about 115 µM), for the others: at the highest dose activity change, negative = inhibition, hits mostly inhibitors. 340,000 tested, under 10 active. AID 493005; active means well fitted inhibition curve with a large enough effect in the main read-out, with a control signal flat, not every such curve was filed as active; inconclusive means small, poorly fitted or top-dose-only effect, or effect the other way, or a change in a side signal; inactive means no such curve, though single readings can be large or run the other way; further: % of control where 0% means no effect
Target sequence (Q99816 whole entry, looked up): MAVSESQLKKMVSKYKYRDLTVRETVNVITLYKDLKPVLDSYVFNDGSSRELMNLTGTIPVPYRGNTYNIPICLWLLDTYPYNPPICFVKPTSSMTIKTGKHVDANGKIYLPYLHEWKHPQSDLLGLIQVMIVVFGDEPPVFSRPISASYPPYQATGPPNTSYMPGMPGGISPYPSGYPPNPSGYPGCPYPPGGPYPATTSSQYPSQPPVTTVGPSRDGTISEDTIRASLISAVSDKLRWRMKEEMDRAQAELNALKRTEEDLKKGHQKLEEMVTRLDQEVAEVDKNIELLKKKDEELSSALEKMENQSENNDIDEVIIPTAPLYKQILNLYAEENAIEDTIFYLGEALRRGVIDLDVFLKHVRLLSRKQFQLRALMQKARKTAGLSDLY
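Tsg101 binding domain (10 uM final) was mixed with compound and a FITC-labeled PTAP peptide (50 nM final) in HEPES pH 7.5 buffer with NaCl, Tween 20, EDTA and TCEP; fluorescence polarization was read after 20 min at r.t.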
FUS yeast rescue = suppressors of FUS proteinopathy in yeast; S. cerevisiae FUS-expressing, growth rescue, OD600, 24 h; Potency, µM (top dose mostly 76.6 µM), most hits filed as activators; hit rate 0.24% among 390,000; AID 1347120;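 further: plate controls were DMSO vehicle for no effect and reference control for full effect; nearly all actives have a fitted effect of over 55% in size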
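Steps: raffinose overnight preculture; dilution to OD 0.005 in 2% galactose minimal medium; compound addition (concentration series); 24hr at 30C, 99% humidity; absorbance read at 600 nm.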
TDP-43 yeast inh = TDP-43 toxicity inhibition in yeast. hit rate 1.8% among 410,000. TDP-43 expressing yeast growth rescue, BacTiter-Glo, 24 h. AID 652104. Potency, µM (titrated, usually from 46.1 µM), for inactives: top-dose growth rescue (activation), hits mostly activators; further: % of control where 0% means no effect; nearly all actives have a fitted effect of over 50% in size
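Growth rescue of TDP-43-toxic yeast measured as ATP luminescence (BacTiter-Glo). Cells grown to mid-log in raffinose, induced in galactose at OD600=0.02, exposed to compound 24 hr at 30 deg C.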
Abeta yeast res = A-beta toxicity reversal in yeast; hit rate 0.063% among 410,000; yeast expressing A-beta42, growth rescue, OD600, 48 h; response scale: 0% DMSO, 100% iron-clioquinol control; Potency, µM (doses to about 46.1 µM), hits mostly activators; AID 1347071; further: nearly all actives have a fitted effect of over 55% in size
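Yeast growth medium received pinned compounds, then yeast cells expressing toxic A-beta were added; plates incubated at 30 C for 48 hr. Growth read as absorbance at 600 nm, normalized to DMSO and equimolar FeCl3 plus clioquinol controls.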
Starred values were filed as active, the others as inactive; i = inactive; ? = inconclusive; . = no result given; [ ] = dose if it differs, or a comment. Compounds with a hit are over-represented: about 2.1% of the library has one in this group of screens. Unless noted, the call rests on the fitted dose curve; in most records, active means well fitted curve in the direction sought with a large enough effect; inconclusive means small, poorly fitted or top-dose-only effect, or another doubt; inactive means no such curve, though single readings can be large; an effect the other way counts as inactive or inconclusive. Potency means the concentration at half of the fitted maximal effect.

SMILES | aSyn yeast inh | PTAP TSG101 blk | FUS yeast rescue | TDP-43 yeast inh | Abeta yeast res
O=C(c1ccc2c(c1)OCO2)N1CCCC1 | 0.9% | -5.4% | 10µM* | -29.0% | i
O=C(N/N=C1\CC2CC=CC12)c1ccc(Br)cc1 (centres undefined) | -9.8% | 0.0% | i | 4.8% | i
O=C(Nc1ccc2c(c1)OCCO2)C(c1ccncc1)n1c(=O)c(-c2cc3ccccc3[nH]2)nc2ccccc21 (centres undefined) | -6.6% | . | i | 28.2µM* | i
O=C(c1ccco1)N1CCN(S(=O)(=O)c2ccc(Cl)cc2)CC1 | -4.9% | 0.9% | i | ? | i
Cc1ccc(Nc2c([N+](=O)[O-])ccc3nonc23)cc1C | -0.5% | -3.0% | i | 29.1% | i
O=[N+]([O-])c1ccc(-c2nc(-c3cccs3)c(-c3cccs3)[nH]2)cc1 | -11.6% | 5.8% | i | 3.16µM* | i
COC(=O)c1ccccc1NC(=O)COc1ccccc1 | 3.9% | . | i | 4.6% | i
CCc1cc(C(=O)Nc2ccc(S(=O)(=O)NC3=NCCCCC3)cc2)sc1C | -2.8% | -3.4% | 25.1µM* | -26.8% | i
O=C(O)CCc1ccc(-c2ccc(Br)cc2)o1 | -43.8% | -10.4% | i | 3.16µM* | i
CCc1nc(N2CCN(C(=O)CCCl)CC2)c2c3c(sc2n1)CCCC3 | 9.9% | . | i | 20µM* | i
O=C(/C=C/c1ccccc1)Nn1c(-c2cccs2)nc2ccccc2c1=O | -0.4% | -7.5% | i | 16.2% | i
COc1ccc(N2CCN(C(=O)c3cc4c(-c5ccccc5F)nn(C)c4s3)CC2)cc1 | . | . | ? | 20µM* | i
COc1cc(-c2nnc(-c3ccccc3)o2)cc(OC)c1OC | -11.3% | 0.0% | i | 18.4% | i
Cc1ccccc1CN1CCN(C(=O)[C@H]2O[C@@H](n3cnc4c(N)ncnc43)[C@H](O)[C@@H]2O)CC1 | 3.6% | . | i | -2.0% | i
CCCCc1ccccc1NC(=S)NC1CCCC1 | -5.2% | 1.5% | i | -9.8% | 7.08µM*
COc1ccc(N2CCC(CNC(=S)Nc3ccc(C)cc3C)C2)cc1 (centres undefined) | -20.3% | -3.6% | ? | ? | 22.4µM*
COc1ccccc1C(=O)COC(=O)c1cc([N+](=O)[O-])ccc1N1CCOCC1 | 12.1% | 1.0% | i | 11.2µM* | i
CCc1cccc(NC(=O)CCn2c(=O)c3cccn3c3cccnc32)c1 | . | . | i | 9.6% | i
O=C(Cc1ccc(-n2cccc2)cc1)N1CCN(c2ccccc2F)CC1 | 0.4% | -1.7% | . | 17.8µM* | i
N#Cc1cn(CCOc2ccccc2F)c2ccccc12 | ? | -2.0% | i | ? | ?
O=C(c1cccc([N+](=O)[O-])c1)N1c2nc(-c3ccco3)nn2C2(CCCCC2)[C@@H]2CCCC[C@@H]21 | . | . | ? | 14.6% | i
COc1ccc2c(c1)CCCC2NS(=O)(=O)OCC(Cl)(Cl)Cl (centres undefined) | -3.2% | -2.2% | i | 35.5µM* | i
COc1cc(C(=S)N2CCOCC2)ccc1OC(=O)c1cc([N+](=O)[O-])cc([N+](=O)[O-])c1 | -0.5% | -1.7% | . | 8.0% | i
C=CC[C@@H](CC(=O)N[C@H](CO)Cc1ccccc1)C(=O)N[C@@H](COC(=O)[C@@H](CC=C)CC(=O)OC(C)(C)C)Cc1c[nH]c2ccccc12 | 0.7% | 1.4% | 17.8µM* | -6.2% | i
CCn1c(SCc2nc(-c3ccccc3)no2)nc2ccccc21 | 6.4% | -4.3% | i | 15.8µM* | i
SMILES | aSyn yeast inh | PTAP TSG101 blk | FUS yeast rescue | TDP-43 yeast inh | Abeta yeast res
N=c1c(C(=O)NCC2CCCO2)cc2c(=O)n3ccccc3nc2n1CCCO (centres undefined) | . | . | i | -2.0% | i
CC(=O)Nc1ccc(/C=C2\C=Cc3ccccc32)cc1 | -32.0% | . | . | . | .
Cc1cccc(/C(N)=N/OC(=O)c2cccnc2)c1 | -7.9% | -3.6% | i | 11.2µM* | i
Cc1c(NS(=O)(=O)c2ccc3nc(COc4ccccc4Cl)[nH]c3c2)c(=O)n(-c2ccccc2)n1C | -2.1% | -2.8% | i | -10.7%[0.397 µM] | i
CCC(C)(C)n1nnnc1C(c1cc2ccc(OC)cc2[nH]c1=O)N1CCCCC1 (centres undefined) | 4.3% | -10.3% | i | -14.8% | i
CC(=O)c1ccc(S(=O)(=O)Nc2ccc(-c3ccc(N4CCCCC4)nn3)cc2)cc1 | . | . | i | 3.9% | i
COc1cc(O)c2c(c1)OC(c1ccc(O)cc1)CC2=O (centres undefined) | 8.5% | -1.5% | i | 12.6µM* | i
Nc1ccc(Br)c2c1C(=O)c1ccccc1C2=O | 17.9% | -4.4% | i | 6.31µM* | i
Cc1ccc(-c2nc(C)c(CCNC(=O)c3ccco3)s2)cc1 | -12.2% | . | i | ? | i
O=C(CSc1ccc([N+](=O)[O-])cn1)Nc1cc(C(F)(F)F)ccc1N1CCOCC1 | 19.6% | . | . | 20µM* | i
O=C(COc1ccc2ccccc2c1)NCCn1ccc2ccccc21 | ? | -5.5% | ? | 22.4µM* | ?
O=C1C=C(c2cccc(Cl)c2O)C[C@@H](c2ccc3c(c2)OCO3)C1 | ? | -0.6% | i | 3.55µM* | i
O=C(COC(=O)c1cc([N+](=O)[O-])ccc1N1CCOCC1)c1ccccc1Cl | 10.4% | -4.2% | i | ? | i
CCCCN(CC)CCCNC(=O)c1cc2c(=O)[nH]c3ccccc3c2n1C | . | . | i | -17.0% | i
COC(=O)C1=C(C)N(Cc2ccccc2)C(=S)N[C@H]1c1ccccc1 | 20.9% | -18.0% | i | 12.6µM* | i
Cc1scc(-c2n[nH]c(=S)n2Cc2ccccc2)c1C | 5.7% | 0.1% | . | ? | i
COc1ccc(S(=O)(=O)N(Cc2nc(-c3ccc(Cl)cc3)no2)C2CCCCC2)cc1 | . | . | i | -12.1% | i
CCOc1ccc(Nc2ncnc3c2nc2n3CCCCC2)cc1 | . | . | i | 12.6µM* | i
COc1ccc(C(=O)c2cc([N+](=O)[O-])ccc2N2CCOCC2)cc1 | 23.3% | -5.2% | . | 6.5% | ?
